Here are results for 37 compounds from PubChem BioAssay (NCATS).

Results filed as inconclusive are left out. Calls of active or inactive are those of the source. Calls follow the shape of the dose curve; as a rule, active = well fitted inhibition curve with a large enough effect; inconclusive = small, poorly fitted or top-dose-only effect; inactive = flat fitted curve, though single readings scatter.

This experiment relates to Zika virus NS2B-NS3 protease. In words: Primary screen GU AMC qHTS for Zika virus inhibitors (AID 1347154).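 Also: 0% = no-inhibitor control and -100% = no-enzyme control; nearly all actives have a fitted effect of over 70% in size.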 The conditions noted are these: Zika NS2B-NS3 unlinked protease, AMC fluorogenic substrate; series mostly up to 54.1 µM; activity change, negative = inhibition: at the top concentration. The gist of the method:
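Unlinked Zika NS2B hydrophilic domain/NS3 protease domain noncovalent complex (25 nM final) in 10 mM Tris-HCl pH 8.0, 0.01% Tween 20, with AMC peptide substrate. Fluorescence (ex 340, em 450 nm) change over 15 min, room temperature; percent inhibition fitted to 4-parameter Hill equation.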
A general note: In qHTS, concentration-response curves come from the screen itself.
Consider `CCOC(N)=O`, for which the “activity change, negative = inhibition” value was -4.18% (inactive).

With `CC(C)(C)NCC(O)COc1cccc2c1CCC(=O)N2` (configuration not stated), the “activity change, negative = inhibition” value is -0.679% (inactive).

As for `Cc1cc(C)c(NC(=O)CN(CC(=O)O)CC(=O)O)c(C)c1Br`, the “activity change, negative = inhibition” value is -1.94% (inactive).

For `CCCCCCCCCCOc1cc2c(=O)c(C(=O)OCC)c[nH]c2cc1OCC`, the activity change, negative = inhibition is -1.56% [at 4.99 µM] (inactive).

`CC(=O)[C@@]1(O)CC[C@H]2[C@@H]3C[C@H](C)C4=CC(=O)C=C[C@]4(C)[C@@]3(F)[C@@H](O)C[C@@]21C`: the “activity change, negative = inhibition” value was -0.854% (inactive).

For `OC[C@@H](O)[C@@H](O)[C@H](O)[C@H](O)CO`, the “activity change, negative = inhibition” value was -1.78% (inactive).

In the case of `CN/C(=C\[N+](=O)[O-])NCCSCc1csc(CN(C)C)n1`, the “activity change, negative = inhibition” value was -6.35% (inactive).

As for `Cc1ccc2c(c1)c1c3n2CCNC3CCC1` (configuration not stated), the “activity change, negative = inhibition” value is -7.76% (inactive).

`O=C(O)CNC(=O)c1ccccc1I`: the “activity change, negative = inhibition” value is -1.3% (inactive).

For the compound `COc1ccccc1OC(=O)Oc1ccccc1OC`, the “activity change, negative = inhibition” value was -0.417% (inactive).

Regarding `O=c1[nH]cnc2nc[nH]c12`, the “activity change, negative = inhibition” value is -4.47% (inactive).

As to `O=C1c2ccccc2C(=O)C1c1ccc(Br)cc1`, the “activity change, negative = inhibition” value is -13.4% (inactive).

Turning to `CC(=O)SC[C@@H](Cc1ccccc1)C(=O)NCC(=O)OCc1ccccc1`, the “activity change, negative = inhibition” value was -5.05% (inactive).

With `COc1ccc(Cc2cnc(N)nc2N)cc1OC`, the “activity change, negative = inhibition” value was 0.915% (inactive).

`O=C(NCN1CCOCC1)c1cnccn1`: the “activity change, negative = inhibition” value was -1.13% (inactive).

With `CCN(CC)CCc1nc(-c2ccccc2)no1`, the “activity change, negative = inhibition” value was -1.69% (inactive).

For `O=C(O)CCCc1ccccc1`, the Potency entry was “inactive”.

`C=CCSCC1Nc2cc(Cl)c(S(N)(=O)=O)cc2S(=O)(=O)N1` (configuration not stated): the “activity change, negative = inhibition” value was -4.18% (inactive).

On to `CC(=O)N1C[C@H](O)C[C@H]1C(=O)O`, for which the “activity change, negative = inhibition” value is 1.65% (inactive).

As for `COC(=O)c1cccnc1`, the “activity change, negative = inhibition” value is -2.98% (inactive).

On to `O=C1c2cccc(O)c2C(=O)c2c(O)cccc21`, for which the “activity change, negative = inhibition” value is -2.23% (inactive).

In the case of `O=C(O)c1ccc(OCCCOc2ccc(C(=O)O)cc2)cc1`, the “activity change, negative = inhibition” value was -0.954% (inactive).

For `O=S1(=O)OC(c2ccc(O)cc2)(c2ccc(O)cc2)c2ccccc21`, the “activity change, negative = inhibition” value was -5.61% (inactive).

Turning to `CC(C)(C)C(=O)OCOC(=O)[C@@H]1N2C(=O)[C@@H](NC(=O)[C@H](N)c3ccccc3)[C@H]2SC1(C)C`, the “activity change, negative = inhibition” value is -7.49% (inactive).

`CC(=O)N[C@H]1[C@H]([C@H](O)[C@H](O)CO)OC(C(=O)O)=C[C@@H]1N=C(N)N`: the “activity change, negative = inhibition” value was 3.3% (inactive).

As to `O=C(CN1CCNCC1)NC1CCCCC1`, the “activity change, negative = inhibition” value was -0.678% (inactive).

As for `O=C1CC[C@@H](C(=O)O)N1`, the “activity change, negative = inhibition” value was 1.35% (inactive).

Take `O=C(O)CCCCC1CCSS1` (configuration not stated): the “activity change, negative = inhibition” value is 4.5% (inactive).

For `NNc1nnc(NN)c2ccccc12`, the “activity change, negative = inhibition” value is -9.1% (inactive).

`C[N+](C)(C)CC[N+]1(C)Cc2c(Cl)c(Cl)c(Cl)c(Cl)c2C1`: the Potency result is “inactive”.

For the compound `CCOc1ccc(C(=O)OCCN(CC)CC)cc1`, the “activity change, negative = inhibition” value is -2.57% (inactive).

For the compound `O=C(O)c1cc(=O)c2ccccc2o1`, the “activity change, negative = inhibition” value was -1.26% (inactive).

For `CC(C)c1cc2c(cc1S(=O)(=O)O)[C@@]1(C)CCC[C@@](C)(C(=O)O)[C@@H]1CC2`, the “activity change, negative = inhibition” value was -2.63% (inactive).

Take `COC(=O)N/N=C/c1c[n+]([O-])c2ccccc2[n+]1[O-]`: the “activity change, negative = inhibition” value is -10.9% (inactive).

In the case of `CCN(CC)CC1CCCCN1CC(=O)N1c2ccccc2C(=O)Nc2cccnc21` (configuration not stated), the “activity change, negative = inhibition” value is 0.0282% (inactive).

Consider `CC(C)C[C@@H](N)C(=O)O`, for which the “activity change, negative = inhibition” value is -2.56% [at 25.8 µM] (inactive).

As to `CCCNC(C)C(=O)Nc1c(C)csc1C(=O)OC` (configuration not stated), the “activity change, negative = inhibition” value was -1.74% (inactive).
